In PubChem BioAssay AID493085 (Broad Institute, 2011):
Among all 2,400 compounds or so, about 360 (15%) were called active. About 5% were inconclusive and are not listed. Not all results are given here. Measured potencies and affinities stand elsewhere. A number with no mark means an inactive call.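 How the source made its calls: active means falling-signal curve with half-maximal concentration at or below ten times the top tested dose; inconclusive means flat fit at 30 to 70% inhibition, or poor fit; inactive means signal rise, flat within 30%, or potency beyond limit.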

Assay: dox-induced RFP signal loss in R4-3T3 cells – cell-based, NIH3T3 R4, HSE-GFP and Tet-On RFP, cherry-pick, set 3, dose response (AID 493085);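 further: cells heat shocked 2 h at 42 °C with doxycycline to induce reporters; 0% = neutral control wells and -100% = didemnin B control at 400 nM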
Settings: NIH3T3 R4 HSE-GFP/Tet-RFP reporter, fluorescence, 48 h; series mostly up to 19.5 µM; activity change, negative = inhibition: at the top concentration

Structure (SMILES)	activity change, negative = inhibition [%]
c1ccc(-c2nn[nH]n2)nc1	0.524
O=C(CCCNC(=O)/C(=C\c1ccccc1F)NC(=O)c1ccccc1)OCc1ccccc1	12.5
COc1ccc(C)cc1S(=O)(=O)Nc1cc2c3c(c1)CCC(=O)N3CCC2	4.91
COc1ccccc1NS(=O)(=O)c1ccc(C)c(C(N)=O)c1	2.29
CN(C)c1ccc(-c2nc3n(n2)C(c2cccnc2)C2=C(CC(C)(C)CC2=O)N3)cc1 (centres undefined)	8.15
CCCn1c2ccccc2c2nnc(SCc3[nH]c(=O)[nH]c3C(=O)CCCCC(=O)OCC)nc21	-4.05
CC(=O)NC(c1ccc(C)cc1)c1cc(Cl)c2cccnc2c1O (centres undefined)	9.24
Cc1cccc(NCc2ccc(O)c3ncccc23)c1C	-5.05
Oc1c(CN2CCOCC2)cc(COCc2ccccc2)c2cccnc12	94.7
Cn1ncc([N+](=O)[O-])c1C(=O)Nc1ccccc1Cl	-12.2
CCN1C(=O)C(CC(=O)Nc2ccc(OC)cc2)N(Cc2ccc3c(c2)OCO3)C1=S (centres undefined)	-0.998
Cc1cc(N=Nc2ccc(Cl)cc2)cc(CN2CCCC2)c1O	-0.088
COc1ccc(C(=O)NC(=S)N2CCNC(=O)C2CC(=O)OC(C)C)cc1 (centres undefined)	-8.04
CCOC(=O)c1c(C)[nH]c(C(=O)COC(=O)C2=NNC(=O)CC2)c1C	9.83
O=C(O)c1cc(S(=O)(=O)N(Cc2ccccc2)c2ccccc2Cl)ccc1Cl	-9.49
O=C(Nc1cccnc1)c1coc(=O)c2ccccc12	0.689
CC(C)c1ccc(NC2(C#N)C(=O)Nc3ccccc32)cc1 (centres undefined)	-4.73
O=C1SCC(c2ccccc2)=NN1Cc1ccccc1	5.45
CCOc1ccc(-n2c(O)c(/C=N/Nc3nnc(C)c(=O)[nH]3)c3ccccc3c2=O)cc1	3.96
CCOc1ccc(NCc2nnc(SCC(=O)Nc3cc(C)on3)n2-c2ccc(OC)cc2)cc1	2.07
CCOC(=O)c1cccc(NC(=O)CCS(=O)(=O)c2ccc(Br)s2)c1	-1.87
CC(OC(=O)CN1C(=O)c2ccccc2C1=O)C(=O)NC1CCCCC1C (centres undefined)	15.5
COC1CCCN(C(=O)c2ccc(OC3CCN(CCc4ccccc4)CC3)cc2)C1 (centres undefined)	-0.07

Structure (SMILES)	activity change, negative = inhibition [%]
O=C(CCN1C(=O)/C(=C/c2ccc(F)cc2)SC1=S)NCCCn1ccnc1	-9.6
Cn1nc(N)c2c(-c3ccccc3)c(C#N)c(N)nc21	7.3
Cc1c(NC(=O)C2CC(c3ccc(F)cc3)=NO2)c(=O)n(-c2ccccc2)n1C (centres undefined)	-8.64
Cc1ccc(N=C2NC(=O)/C(=C\c3cccs3)S2)cc1C	9.6
O=C(NCc1ccccc1C(F)(F)F)C12CN(Cc3ccccc3)CC1C(c1ccc([N+](=O)[O-])cc1)=NO2 (centres undefined)	3.54
COC(=O)c1cc(S(=O)(=O)NCc2ccc(F)cc2)cn1C	-5.9
COc1ccc(CNC(=O)CCCNC(=O)c2ccc(Cl)cc2)cc1OC	-0.28
Cc1ccc(C(=O)O/N=C(\N)c2ccccn2)c(C)c1	6.48
CC(C)(C)C(=O)Nc1ccc(-c2cc3cc(Cl)ccc3o2)cc1	-1.75
CC1CCN(S(=O)(=O)c2ccc(C(=O)Nc3nnc(-c4ccccn4)o3)cc2)CC1	-7.08
CCS(=O)(=O)c1ncc(Cl)c(C(=O)Nc2ccc(C)cc2)n1	11.8
CN1CCN(S(=O)(=O)c2ccc(Oc3ccc(F)c(Cl)c3)nc2)CC1	-5.99
CCc1ccc(OC(C)C(=O)N(Cc2ccco2)C2CCS(=O)(=O)C2)cc1 (centres undefined)	-7.01
Cc1ncc([N+](=O)[O-])n1CC(=O)Nc1ccc(F)cc1	8.57
O=C(Cn1nc(-c2ccc(Cl)cc2)ccc1=O)NCC1CCCO1 (centres undefined)	-3.51
Cc1cc(Nc2cccc(Cl)c2)nc(-c2ccccc2O)n1	6.37
O=C(O)c1cccc(Nc2ccnc(Nc3cccc(C(=O)O)c3)n2)c1	-10.5
CCOc1cc(CNCC2CCCN2CC)cc(Cl)c1OC (centres undefined)	13.6
COc1ccc(-c2cn(-c3ccccc3)nc2CO)cc1	-5.57
Cn1ccnc1C1CCCCN1C(=O)c1cc(COc2ccc(F)cc2Cl)on1 (centres undefined)	-6.6
Cc1cc(=O)n2[nH]c(=O)c(N=Nc3ccccc3)c2[nH]1	4.62
CN(C)c1ccc(C(=S)Nc2ccccc2)cc1	0.39
Cc1ccc(Cl)cc1NC(=O)C1COc2ccccc2O1 (centres undefined)	-0.583

Structure (SMILES)	activity change, negative = inhibition [%]
CN(C)c1ccc(/C=N/NC(=O)C2COc3ccccc3O2)o1 (centres undefined)	48.8
Cc1ccc(O)c(/C=N/NC(=O)CN2CCCC2)c1	0.931
NCCCC[C@@H](C(=O)N1CCNCC1)n1cc([C@@H](N)CO)nn1	5.14
COc1ccc(OC)c(C(=O)c2ccc(C(=O)O)cc2)c1	2.81
COc1ccc(C(=O)c2c[nH]cc2-c2ccccc2)cc1	-2.31
Cc1cn2c(nc(=O)c3cccnc32)s1	-0.559
Cc1ccc(S(=O)(=O)N2CCC(C)CC2)cc1[N+](=O)[O-]	-4.18
COc1ccc(C(=O)N/C(=C\c2cccs2)c2nc3ccccc3[nH]2)cc1OC	3.93
Cn1c(N2CCOCC2)nc(-c2ccccc2)c1-c1ccccc1	-9.58
C=CCc1c(C)nc2c(-c3ccccc3)cnn2c1N1CCOCC1	2.27
C=CCn1c(C)cc(C(=O)COC(=O)CNC(=O)c2ccccc2)c1C	-5.09
O=C(COC(=O)c1cc[n+]([O-])cc1)Nc1cccc(Cl)c1Cl	0.417
CNC(=O)COC(=O)c1ccccc1C(=O)c1ccc(Cl)c([N+](=O)[O-])c1	5.21
CC(C)(C)c1ccc(/C=C(\C#N)C(=O)Nc2ccccn2)cc1	-4.51
COc1cc(C(C(=O)NCc2ccccc2)N(Cc2ccco2)C(=O)c2cnccn2)cc(OC)c1OC (centres undefined)	-12.3
COc1ccc2cc3c(N)nn(C(=O)Cc4c[nH]c5ccccc45)c3nc2c1	-34.1
CSc1cccc(NC(=S)N2CCC(N(C)C3CCCC3)CC2)c1	0.463
CS(=O)(=O)c1ccc(NC(=O)c2ccc3c(c2)S(=O)(=O)N=C2CCCCCN23)cc1	-1.06
Cc1cccc(N(Cc2ccccc2)C(=O)CCl)c1	29.4
CCN(C(=O)COC(=O)/C=C/c1ccccc1)C1CCCCC1	4.41
COc1ccccc1NC(=O)[C@H](COCc1ccccc1)NC(=O)OC(C)(C)C	-5.58
CCn1c(SCC(=O)N(C)C2CCS(=O)(=O)C2)nnc1-c1cccs1 (centres undefined)	10.8
CN(C(=O)CCNC(=O)Cn1cnc2ccccc2c1=O)c1ccccc1F	-8.21
